Measured values as given in PubChem BioAssay (NCATS).
Records with an inconclusive call do not appear. Where a call stands in place of a potency, no number is given. Calls of active or inactive are those of the source. Unless noted, calls come from the whole dose curve; as a rule, active = well fitted curve in the direction sought with a large enough effect; inconclusive = small, poorly fitted or top-dose-only effect, or another doubt; inactive = no such curve, though single readings can be large; an effect the other way counts as inactive or inconclusive.

Experiments:
[1] = test system: Zika virus NS2B-NS3 protease; assay: Primary screen GU AMC qHTS for Zika virus inhibitors (AID 1347154); note: nearly all actives have a fitted effect of over 70% in size
Procedure, shortened: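 Fluorogenic AMC-substrate cleavage by noncovalent NS2B-NS3 protease complex (25 nM, pH 8.0 Tris buffer with Tween 20) followed for 15 minutes at room temperature (~20% conversion). Percent inhibition from ex340/em450 signal change, fitted by 4-parameter Hill equation.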

[2] = qHTS to identify inhibitors of the type 1 interferon - major histocompatibility complex class I in skeletal muscle: primary screen against the NCATS Mechanism Interrogation Plate v5.0 (MIPE) Libary (AID 1347411); note: nearly all actives have a fitted effect of over 65% in size
Procedure, shortened: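 Luminescence from HiBiT-tagged endogenous HLA-B*08:01 served as the MHC class I read-out. CRISPR-engineered C25cl48 human myoblasts received 4.0 ng/ml IFN-beta plus compound for 24 hrs, with an 11-point, 1:3 series topping at 46 uM final.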

[3] = Primary qHTS for small molecule stabilizers of the endoplasmic reticulum resident proteome: Secreted ER Calcium Modulated Protein (SERCaMP) assay (AID 1508630)
Procedure, shortened: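 GLuc-SERCaMP-expressing SH-SY5Y cells, pretreated 16 h with compound, are challenged with thapsigargin to empty ER calcium stores; after 4 h, coelenterazine is added directly to the medium and luminescence is imaged.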

[4] = molecular target: Cytochrome P450 2D6 (Homo sapiens) (UniProt P10635); assay: Cytochrome P450 family 2 subfamily D member 6 (CYP2D6) small molecule antagonists: luciferase biochemical (cell-free) qHTS assay (AID 1645840; active = well fitted curve in the direction sought with a large enough effect in the repeat runs; an effect the other way counts as inactive or inconclusive; note: potency is the fitted concentration of half-maximal effect; nearly all actives have a fitted effect of over 55% in size)
Chain of Cytochrome P450 2D6 (Homo sapiens) (P10635 whole entry, looked up): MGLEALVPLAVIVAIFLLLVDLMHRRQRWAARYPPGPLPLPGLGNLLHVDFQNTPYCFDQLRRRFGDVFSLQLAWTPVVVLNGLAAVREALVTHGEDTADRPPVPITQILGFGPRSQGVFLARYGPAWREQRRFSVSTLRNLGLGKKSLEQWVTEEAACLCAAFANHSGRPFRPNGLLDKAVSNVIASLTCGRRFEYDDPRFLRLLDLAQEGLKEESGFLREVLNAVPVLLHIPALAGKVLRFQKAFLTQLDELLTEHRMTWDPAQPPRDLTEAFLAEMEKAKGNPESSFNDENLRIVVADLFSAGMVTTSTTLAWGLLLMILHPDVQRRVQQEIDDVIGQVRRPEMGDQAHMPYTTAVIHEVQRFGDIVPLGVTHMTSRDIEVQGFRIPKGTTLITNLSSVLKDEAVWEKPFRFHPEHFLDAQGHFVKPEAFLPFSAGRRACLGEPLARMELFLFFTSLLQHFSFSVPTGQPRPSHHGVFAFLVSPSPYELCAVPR
Procedure, shortened: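 P450-Glo luminescent screen: recombinant CYP2D6 enzyme–proluciferin substrate mix preincubated with compound 10 min at room temperature, then NADPH regeneration added for 1 h at room temperature. Detection reagent added for 20 min; luciferin light read as relative luminescence units.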

[5] = molecular target: Cytochrome P450 2C9 (Homo sapiens) (UniProt P11712); assay: Cytochrome P450 family 2 subfamily C member 9 (CYP2C9) small molecule antagonists: luciferase biochemical (cell-free) qHTS assay (AID 1645842; active = well fitted curve in the direction sought with a large enough effect in the repeat runs; an effect the other way counts as inactive or inconclusive; note: potency is the fitted concentration of half-maximal effect; nearly all actives have a fitted effect of over 55% in size)
Chain of Cytochrome P450 2C9 (Homo sapiens) (P11712 whole entry, looked up): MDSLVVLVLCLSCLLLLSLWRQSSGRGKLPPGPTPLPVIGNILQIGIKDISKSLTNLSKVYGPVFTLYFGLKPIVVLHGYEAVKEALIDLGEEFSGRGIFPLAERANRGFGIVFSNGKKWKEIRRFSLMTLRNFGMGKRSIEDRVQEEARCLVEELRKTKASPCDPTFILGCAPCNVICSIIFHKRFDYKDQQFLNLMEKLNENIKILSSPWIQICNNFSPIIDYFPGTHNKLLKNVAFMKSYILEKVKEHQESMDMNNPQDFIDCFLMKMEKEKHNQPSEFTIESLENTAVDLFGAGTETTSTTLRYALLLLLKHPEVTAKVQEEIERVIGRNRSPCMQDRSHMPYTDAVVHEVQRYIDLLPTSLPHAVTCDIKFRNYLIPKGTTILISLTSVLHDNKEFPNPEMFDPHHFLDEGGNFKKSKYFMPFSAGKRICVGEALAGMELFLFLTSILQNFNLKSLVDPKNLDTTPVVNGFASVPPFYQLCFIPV
Procedure, shortened: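 Luminescence, after 20 min with luciferin detection reagent, reflected CYP2C9 turnover during a 1 h NADPH-driven reaction at 37C. Enzyme-substrate mix contained 0.4% bovine serum albumin and was preincubated with compound 10 min at room temperature.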

[6] = molecular target: Glutathione peroxidase 1 (Homo sapiens) (UniProt P07203); assay: Primary qHTS Assay for Inhibitors of Recombinant Selenoprotein Glutathione Peroxidase 1 (GPX1) (AID 1845191); note: nearly all actives have a fitted effect of over 65% in size
Chain of Glutathione peroxidase 1 (Homo sapiens) (P07203 whole entry, looked up): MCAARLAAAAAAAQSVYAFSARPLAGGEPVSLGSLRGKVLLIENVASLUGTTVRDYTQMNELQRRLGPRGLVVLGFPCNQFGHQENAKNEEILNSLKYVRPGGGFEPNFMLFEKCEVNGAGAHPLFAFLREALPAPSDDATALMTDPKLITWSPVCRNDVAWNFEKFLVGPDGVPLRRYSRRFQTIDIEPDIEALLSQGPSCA
Procedure, shortened: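 10 nM GPX1 + cpd, 30 min RT; start w/ 1 mM GSH, 0.5 mM cumene hydroperoxide, 0.5 mM NADPH, 100 nM GR, 0.01% BSA; buffer 50 mM Tris-HCl pH 7.5, 2 mM EDTA, 150 mM NaCl; Fl 340/450, 0 & 15 min.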

[7] = molecular target: Phospholipid hydroperoxide glutathione peroxidase GPX4 (Homo sapiens) (UniProt P36969); assay: Primary qHTS Assay for Inhibitors of Recombinant Selenoprotein Glutathione Peroxidase 4 (GPX4) (AID 1845192); conditions: outcome: dose series up to 50 µM unless noted; note: nearly all actives have a fitted effect of over 65% in size; for activity change, negative = inhibition: series mostly up to about 50 µM
Chain of Phospholipid hydroperoxide glutathione peroxidase GPX4 (Homo sapiens) (P36969 whole entry, looked up): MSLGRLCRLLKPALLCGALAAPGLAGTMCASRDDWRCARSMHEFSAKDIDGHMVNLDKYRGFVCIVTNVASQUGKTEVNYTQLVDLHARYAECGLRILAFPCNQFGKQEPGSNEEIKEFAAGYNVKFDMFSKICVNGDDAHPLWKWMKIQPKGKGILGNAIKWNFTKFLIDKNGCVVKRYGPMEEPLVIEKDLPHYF
Procedure, shortened: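 NADPH consumption, followed by fluorescence at 340/450 nm between 0 and 15 min, reports GPX4 activity via coupled glutathione reductase (100 nM). Enzyme 200 nM was pre-exposed to compound 30 min; 0.5 mM cumene hydroperoxide and 1 mM GSH served as substrates.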

[8] = qHTS drug screen for cell cycle checkpoint inhibitors in PARPi-resistant BRCA-mutant ovarian cancer cell lines. (AID 1963452; calls by dose curve); conditions: PEO1/OlaR viability, CellTiter-Glo luminescence, 96 h, stronger effect = lower value
Procedure, shortened: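 PEO1, PEO4 and PEO1/OlaR ovarian cancer cells, 600 per well, exposed 96 h at 37C to a dilution series. Viability read by CellTiter-Glo luminescence, normalized to DMSO and empty wells; activity summarized as Z-AUC.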

[9] = NCATS anti-infectives library activity on HEK293 viability as a counter-qHTS vs the C. elegans viability qHTS (AID 1745854);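 note: HEK293 cells exposed to compounds for 24 hr before the viability read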
Procedure, shortened: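 Compounds were acoustically plated (several concentrations, 1:5, final up to 41.7 uM), then 1500 HEK293 cells added per well and incubated 24 hr at 37C, 5% CO2. CellTiter-Glo was added and luminescence read after 10 min.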

[10] = Primary qHTS for inhibitors of nuclear receptor binding SET domain protein 2 (NSD2) in an isogenic RCH-ACV NSD2 p.E1099K mutant (9B) (AID 1645876); note: potency is the fitted concentration of half-maximal effect; nearly all actives have a fitted effect of over 70% in size
[11] = Primary qHTS for inhibitors of nuclear receptor binding SET domain protein 2 (NSD2) in an RCH-ACV wild type WT cells (2C) (AID 1645877); note: potency is the fitted concentration of half-maximal effect; nearly all actives have a fitted effect of over 70% in size
[12] = measured here: PEO1 parental Z-AUC

In the case of `NC(=NCc1ccc(Cl)cc1Cl)NC(=O)c1nc(Cl)c(N)nc1N`, the Potency [1] is reported as “inactive”.
In the case of `CN(CCc1ccc(Cl)c(Cl)c1)CC(O)COc1ccc(NS(C)(=O)=O)cc1` (stereo not drawn), the Potency [1] is reported as “inactive”.
With `OCC(O)COc1cccc2ccccc12` (stereo not drawn) the Potency [1] was “inactive”.
For `Cc1ccc(CC2(O)CCN(CCOc3ccc(O)cc3)CC2)cc1`, the Potency [1] was “inactive”.
With `CN(Cc1ccccc1)C(=O)[C@H](Cc1ccc2ccccc2c1)NC(=O)[C@@H]1C[C@@H](O)CN1C(=O)c1cn(C)c2ccccc12` the Potency [1] was “inactive”.
With `CCCCCCCCCCCCCCC[C@@H](O)[C@H](CO)NC(=O)CCCCCCC` the activity change, negative = inhibition [1] was 6.97% [at 6.83 µM] (inactive).
For `CCOC(=O)C1OC1C(=O)NC(CC(C)C)C(=O)NCCC(C)C` (stereo not drawn), the Potency [1] was “inactive”.
With `CN(C)CCC1(c2ccc(Cl)cc2)Cc2ccccc2C(=O)O1` (stereo not drawn) the Potency [1] was “inactive”.
With `N#C/C(=C(/N)Sc1ccc(N)cc1)c1ccccc1C(F)(F)F` the Potency [1] was “inactive”, the Potency [2] was “inactive” and the Potency [3] was “inactive”. The Potency [4] was 16.9 µM (active), the Potency [5] was 9.52 µM (active) and the Potency [6] was “inactive”. The Potency [7] was “inactive”, the Z-AUC [8] was -0.578 (inactive) and the Z-AUC [8, 12] was -0.277. For the same molecule, the Z-AUC ([8]; measured here: PEO4 Z-AUC) was -0.614.
With `CCCCCCCCCCCCCC(=O)N[C@@H](C)[C@H](O)c1ccccc1` the activity change, negative = inhibition [1] was 10.8% [at 6.83 µM] (inactive).
With `CCCC[C@@H](C=O)NC(=O)[C@H](CC(C)C)NC(=O)OCc1ccccc1` the Potency [1] was “inactive”, the Potency [2] was “inactive” and the Potency [3] was “inactive”. The outcome [9] was “inactive”, the Potency [6] was “inactive” and the Potency [7] was “inactive”. The Z-AUC [8] was 1.25 (inactive), the Z-AUC [8, 12] was 0.731 and the Z-AUC ([8]; measured here: PEO4 Z-AUC) was 0.856.
With `O=c1ccn([C@@H]2O[C@H](COP(=O)(O)O)[C@@H](O)[C@H]2O)c(=O)[nH]1` the Potency [1] was “inactive”.
In the case of `C=C1O[C@@](CO)(n2cnc3c(N)ncnc32)[C@H](O)[C@@H]1O`, the Potency [1] is reported as “inactive”.
In the case of `CCCCC/C=C\C\C=C/C=C/C=C/[C@@H](SC[C@H](N)C(=O)NCC(=O)O)[C@@H](O)CCCC(=O)O`, the activity change, negative = inhibition [1] is reported as 13.3% [at 0.59 µM] (inactive).
In the case of `Nc1nc2c([nH]c(=O)n2[C@@H]2O[C@H](CO)[C@@H](O)[C@H]2O)c(=O)[nH]1`, the activity change, negative = inhibition [1] is reported as 7.35% [at 6.83 µM] (inactive).
For `CC(C)=CCC/C(C)=C/CC/C(C)=C/CC[C@]1(C)CCc2c(C)c(O)c(C)c(C)c2O1`, the activity change, negative = inhibition [1] was 0.636% [at 6.83 µM] (inactive).
In the case of `COc1ccc2c(c1)CC[C@@H]1[C@@H]2CC[C@]2(C)[C@@H](NCCCCCCN3C(=O)C=CC3=O)CC[C@@H]12`, the Potency [1] is reported as “inactive”, the Potency [2] is reported as “inactive” and the Potency [3] is reported as “inactive”. For the same molecule, the Potency [10] was 13.2 µM (active), the Potency [11] was 5.25 µM (active) and the Potency [6] was “inactive”. For the same molecule, the Potency [7] was “inactive”, the Z-AUC [8] was 0.11 (inactive) and the Z-AUC [8, 12] was 0.00217. For the same molecule, the Z-AUC ([8]; measured here: PEO4 Z-AUC) was 0.205.
